# Only some compounds are listed: those with a hit (about 28% of all), similar ones and a draw of the others.
# CYP2C9 act = CYP2C9 (human) activation | hit rate 1.4% among 96,000 | activation factor at 5 µM | recombinant CYP2C9, luciferin-H conversion, luminescence; active compounds read high; factor 1 = untreated enzyme, 0 = blocked;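 active = activation factor of 2 or more for CYP2C9 at a 5 µM dose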;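 note: 0 = sulfaphenazole-blocked wells and 1 = vehicle-only wells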
# CYP2C19 inhib = blocks human cytochrome P450 2C19; P33261; CYP2C19 Supersomes, luciferin-H EGE luminescence, 30 min; inhibition, % at 5 µM; hit rate 21% among 96,000; AID 778;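 active = CYP2C19 inhibition above a set limit at 5 µM in the primary screen, cut at about 50% in these data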;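 note: plate controls were negative control wells for no effect and 2.5 mM tranylcypromine positive control for full effect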
# Target sequence (P33261 whole entry, looked up): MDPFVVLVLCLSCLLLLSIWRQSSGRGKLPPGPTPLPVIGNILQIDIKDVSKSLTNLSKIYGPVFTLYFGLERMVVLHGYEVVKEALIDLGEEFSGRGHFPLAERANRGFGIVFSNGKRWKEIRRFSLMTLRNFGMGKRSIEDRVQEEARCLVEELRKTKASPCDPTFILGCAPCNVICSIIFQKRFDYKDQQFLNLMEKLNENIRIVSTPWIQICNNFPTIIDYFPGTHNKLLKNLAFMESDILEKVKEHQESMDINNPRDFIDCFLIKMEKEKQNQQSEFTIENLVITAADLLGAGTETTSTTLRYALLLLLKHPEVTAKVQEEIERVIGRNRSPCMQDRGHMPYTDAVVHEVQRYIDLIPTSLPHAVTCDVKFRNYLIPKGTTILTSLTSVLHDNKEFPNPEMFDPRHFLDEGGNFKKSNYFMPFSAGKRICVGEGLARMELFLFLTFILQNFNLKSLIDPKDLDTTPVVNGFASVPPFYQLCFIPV
# CD11b adhes inh = inhibitors of human CD11b/CD18 binding to fibrinogen. P05107+P11215. K562 CD11b/CD18 adhesion to fibrinogen, ATPlite luminescence; Mn2+ added to activate the integrin. inhibition, % at 10 µM. hit rate 0.54% among 93,000. AID 1497;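 active = primary inhibition of 50% or more at 10 µM, then 40% or more on retest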
# CYP2C19 act = increases human CYP2C19 enzyme activity; P33261; recombinant CYP2C19, luciferin-H EGE luminescence; active compounds read high; 0 = fully inhibited enzyme, 1 = untreated enzyme; activation factor at 5 µM; 96,000 tested, under 10 active;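 active = activation factor of at least 2 at 5 µM in the primary screen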;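 note: 0 = wells with 2.5 mM tranylcypromine and 1 = vehicle-only wells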
# CD11b adhes enh = CD11b/CD18-fibrinogen binding enhancement | activation, % at 10 µM | P05107+P11215 | hit rate 0.07% among 93,000 | K562 CD11b/CD18 adhesion to fibrinogen, ATPlite luminescence;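 active = 10 µM primary screen giving 50% or more activity, confirmed by 40% or more on retest at that dose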
# CYP2C9 inh = blocks human cytochrome P450 2C9 | AID 777 | hit rate 20% among 96,000 | inhibition, % at 5 µM | CYP2C9 Supersomes, luciferin-H conversion, luminescence | P11712;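 active = blocking of liver enzyme CYP2C9 beyond about 50% at 5 µM, limit read from the data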
# Active calls of the source: *; · = no result shown.
SMILES,CYP2C9 act,CYP2C19 inhib,CD11b adhes inh,CYP2C19 act,CD11b adhes enh,CYP2C9 inh
CCSc1nn2c(=O)c3ccccc3nc2s1,0.5,28,-56,0.7,1,49
Cc1nc(N/C(N)=N/S(=O)(=O)c2ccc([N+](=O)[O-])cc2)nc2ccccc12,·,·,5,·,5,·
O=[n+]1cc(-c2cccc3ccccc23)n([O-])c2c1CCC2,1,-9,-22,1.1,-3,2
COc1ccccc1CCNC(=O)c1ccoc1C,0.7,83*,-1,0.2,2,33
CCN(c1ccc(NC(=O)COC(=O)CCC(=O)c2ccc(F)cc2)cc1)C(C)C,0.8,63*,0,0.4,-4,23
CCOC(=O)C1CCN(Cc2cnc(Oc3ccc(N)cc3)s2)CC1,0.4,45,0,0.6,-4,62*
COc1ccccc1NC(=O)N1CCN(c2cccc(C(F)(F)F)c2)CC1,2.1*,85*,-2,0.2,-2,-113
CCCCN(CC)C(=O)Cc1cn(C)c2ccccc12,3.4*,95*,-34,0,-2,-238
Cc1cc(C)c(C#N)c(SCC(=O)N2CCN(Cc3ccccc3)CC2)n1,0.7,52*,1,0.5,-4,30
O=c1[nH]cnc2c1C(c1ccccc1[N+](=O)[O-])c1c(nc[nH]c1=O)O2,0.9,-15,6,1.1,-2,13
O=C(N/N=C/c1ccc(O)cc1O)/C(=C/c1ccccc1)CCO,·,·,-11,·,0,·
C[n+]1cc[nH]c1SCC(=O)c1ccccc1,1.1,72*,1,0.3,-1,-9
COc1ccc(NC2CC(=O)N(c3cccc(C)c3)C2=O)cc1 (configuration not stated),0.9,60*,-13,0.4,0,13
O=C(Cn1nc(Cl)nc1Cl)c1cc2ccccc2oc1=O,0.4,13,9,0.9,6,62*
Cc1cccc(S(=O)(=O)c2c(N)n(/N=C/c3cccnc3)c3nc4ccccc4nc23)c1,0.6,-8,7,1.1,3,36
CN1CCN(CCC(=O)Nc2ccc(OCc3ccccc3)cc2)CC1,1.1,-19,-8,1.2,-2,-15
CC1=C(C(=O)OCCOc2ccccc2)C(c2ccc(C)o2)C2=C(CC(C)(C)CC2=O)N1 (configuration not stated),0.2,78*,20,0.2,3,82*
COc1ccc(NC(=O)CSc2nc3ccccc3c(=O)n2-c2ccc3c(c2)OCO3)c(OC)c1,0.9,7,-1,0.9,-3,12
Nc1nc(NC(=O)c2cccc(S(=O)(=O)N3CCCCCC3)c2)nc(-c2ccccc2)n1,0.6,20,0,0.8,2,38
O=C(Oc1ccc(OC(=O)c2ccco2)c(S(=O)(=O)c2ccc(Br)cc2)c1)c1ccco1,0.3,64*,·,0.4,·,72*
CCn1cc(C(=O)O)c(=O)c2cc(F)c(N3CCN(S(=O)(=O)c4ccc(Br)cc4)CC3)cc21,·,·,-1,·,97,·
C#CCn1cnc2c(cnn2-c2ccc(C)c(C)c2)c1=O,0.7,64*,·,0.4,·,27
Cc1cc2nsnc2c(S(=O)(=O)NCC(=O)O)c1C,0.8,6,-10,0.9,-5,19
Cc1c(-c2ccco2)[n+](=O)c2c(n1[O-])CCCCC2,1,47,-10,0.5,-1,-3
Cc1cccc(NC(=O)N(Cc2nc3ccccc3c(=O)[nH]2)C2CCCC2)c1,·,1,·,1,·,·
O=C(c1ccco1)N1CCN(C(=O)c2cc3sccc3n2Cc2ccccc2)CC1,0.1,20,6,0.8,-1,89*
CCCCn1c(=N)n(CC(O)COc2cccc(C)c2)c2ccccc21 (configuration not stated),1,20,-2,0.8,1,1
OCCn1c(CSc2nc3ccccc3n2CCO)nc2ccccc21,0.8,20,-11,0.8,-3,19
O=C1Nc2ccc(Br)cc2C1=Nc1ccc(-c2nnc3n2CCCCC3)cc1,1.4,-30,-12,1.3,-2,-39

# Compound activity deposited in PubChem BioAssay by Sanford-Burnham Center for Chemical Genomics.
